Tau ThT inhib – blocks human tau fibril formation measured by thioflavin T; 270,000 compounds, 2.1% hits; recombinant tau K18 P301L, heparin-induced fibrillization, ThT fluorescence; P10636; Potency, µM (series often up to 57.4 µM), inactives show top-dose activity, negative = inhibition, most hits filed as inhibitors; also: potency is read from the fitted curve at half-maximal effect; nearly all actives have a fitted effect of over 55% in size
Target sequence (P10636 561-689 P618L limits assumed): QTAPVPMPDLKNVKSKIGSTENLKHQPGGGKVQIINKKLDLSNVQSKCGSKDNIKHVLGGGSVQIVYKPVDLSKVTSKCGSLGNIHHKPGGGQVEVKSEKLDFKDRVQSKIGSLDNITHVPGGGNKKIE
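K18 P301L tau (15 uM + 0.24 uM Alexa 594-tagged), heparin 20 uM, NaOAc pH 7, 6 h 37 C; ThT 30 uM, 1 h RT, ex 450/em 510 nm.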
G9a inh – G9a (human) methyltransferase inhibition. Q96KQ7. G9a H3K9 monomethylation, AlphaScreen, 2 h. Potency, µM (titrated, usually from 102 µM), for inactives: at the top dose activity, negative = inhibition, hits mostly inhibitors. 350,000 compounds, 8.8% hits. AID 504332; also: potency is read from the fitted curve at half-maximal effect; nearly all actives have a fitted effect of over 75% in size
Target sequence (Q96KQ7 913-1193 limits assumed): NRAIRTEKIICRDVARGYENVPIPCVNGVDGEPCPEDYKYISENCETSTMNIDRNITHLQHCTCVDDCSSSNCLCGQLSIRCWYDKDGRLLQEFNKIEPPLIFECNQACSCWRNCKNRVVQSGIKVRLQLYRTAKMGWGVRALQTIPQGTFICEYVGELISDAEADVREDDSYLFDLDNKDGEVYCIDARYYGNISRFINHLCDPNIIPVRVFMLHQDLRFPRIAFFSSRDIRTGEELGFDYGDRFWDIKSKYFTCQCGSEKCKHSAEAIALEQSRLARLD
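G9a (20 nM) was preincubated 15 min with compound, then reacted 2 h at room temperature with 500 nM biotin-H3K9 peptide and 20 µM SAM. Monomethyl-H3K9 detected by AlphaScreen using anti-H3K9me1 antibody.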
Coupling enz – inhibits coupling enzyme system, counter-screen for aldolase hits; coupling enzyme system counterscreen, AmpLite Red fluorescence; activity change, negative = inhibition, % at 58.2 µM, hits read low; 290,000 compounds, 0.67% hits; AID 2472; in the data active = activity change below about -30%
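First, compound is pin-transferred into glyceraldehyde-3-phosphate coupling-enzyme reagent at 57.5 uM final and held 10 min at RT. Next, substrate, coupling system and AmpLite Red are added. After 20 min RT, fluorescence (525/598 nm) is read.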
Tau FP inhib – tau fibrillization inhibition (FP); P10636; K18 P301L tau heparin fibrillization, Alexa594 FP, 6 h; Potency, µM (titrated, usually from 57.7 µM), for the others: at the top dose activity, negative = inhibition, actives largely listed as inhibitors; 280,000 compounds, 0.39% hits; AID 1468; also: potency is read from the fitted curve at half-maximal effect; nearly all actives have a fitted effect of over 55% in size
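FP of Alexa 594-tau after heparin (20 uM) induction. Substrate: human K18 P301L, 15 uM unlabeled, 0.24 uM labeled. Buffer 100 mM sodium acetate pH 7. 6 hr, 37 C.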
Sfp inh – blocks B. subtilis Sfp PPTase activity | Q9F4F7 | Biochemical Sfp PPTase activity, qHTS | Potency, µM, without a hit: largest response in the series, negative = inhibition, most hits filed as inhibitors | 310,000 compounds, 3.5% hits | AID 1490;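 also: the enzyme is Sfp with the accession as filed and its product quenches rhodamine fluorescence; potency is read from the fitted curve at half-maximal effect; 0% = enzyme reaction without inhibitor and -100% = no enzyme wells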
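With Hepes-Na pH 7.6 buffer containing 10 mM MgCl2, Sfp (15 nM) modified BHQ-2-YbbR (12.5 uM) using rhodamine-CoA (5 uM). Two reads 30 minutes apart at 525/598 nm yielded each well's rate.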
Tau fluor counter – counter-screen for tau fibril formation inhibitors | tau K18 P301L (four-repeat tau fragment) Alexa594 fluorescence, heparin fibrillization | Potency, µM (top dose mostly 57.7 µM), without a hit: at the top dose activity change, negative = decrease | 280,000 compounds, 0.93% hits | AID 1463; also: potency is read from the fitted curve at half-maximal effect; nearly all actives have a fitted effect of over 55% in size
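Human K18 P301L tau (15 uM unlabeled plus 0.24 uM Alexa 594-labeled, final) in 100 mM sodium acetate pH 7 was mixed with compound and 20 uM heparin and incubated 6 hr at 37 C.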
* = called active by the depositor; ? = inconclusive; nt = no result given; ! = repeats disagree; [ ] = remark or other dose. In the library only some 11% were active in any assay of this set; here they are far more common. Unless noted, calls follow the shape of the dose curve; as a rule, active = well fitted curve in the direction sought with a large enough effect; inconclusive = small, poorly fitted or top-dose-only effect, or another doubt; inactive = no such curve, though single readings can be large; an effect the other way counts as inactive or inconclusive. Unless noted, % is scaled to controls: 0 for no effect and ±100 for the full control effect.

SMILES	Tau ThT inhib	G9a inh	Coupling enz	Tau FP inhib	Sfp inh	Tau fluor counter
COc1ccc(NC(=O)c2ccc(S(=O)(=O)N3CC(C)CC(C)C3)cc2)cc1S(N)(=O)=O (centres undefined)	nt	-9%[12.7 µM]	nt	nt	nt	nt
CSCc1cc(N(C)c2ccccc2)nc(-c2ccccc2)n1	nt	8%	0	nt	-13%	nt
COc1ccc(OC)c(NC(=O)CSc2nncc3ccccc23)c1	nt	nt	nt	nt	14%	nt
COC(=O)c1ccc(NS(=O)(=O)c2ccc3c(c2)n(C)c(=O)c(=O)n3C)cc1	-5%	5%[59 µM]	nt	-2%	nt	-1%
COc1ccc(Cn2ccc3nc(C)c(C(=O)Nc4ccc(OC(F)(F)F)cc4)cc3c2=O)cc1	-4%	16%[59 µM]	nt	-7%	nt	-14%
COc1ccccc1[C@H]1C(c2cccc(Cl)c2)=NN(c2ccccc2)[C@@H]1CO	-17%[81.4 µM]	320%[59 µM]	-4	?	20%	20µM*[quencher]
O=C(COc1ccc([N+](=O)[O-])cc1)Nc1nc2c(s1)CCCC2	-11%	-27%[59 µM]	nt	5%	nt	-6%
O=[N+]([O-])c1ccc(/C=N/n2c(COc3ccccc3)n[nH]c2=S)cc1	?	?	11	4%	-11%	-18%
CCCC(=O)N1CCN(c2ccc(NC(=O)c3cc4ccccc4o3)cc2Cl)CC1	?	11%[12.7 µM]	-40*	5%	-15%	?
CCCN1CCC(NC(=O)Nc2ccc(OC)c(OC)c2)CC1	-8%	-18%[12.7 µM]	1	-6%	13%	-8%
S=C1CCSc2ccc(Cl)cc2N1	-12%	6%[59 µM]	0	5%	12%	-11%
Cc1ccc(-c2nn(CCC(=O)O)cc2CCC(=O)O)cc1	2%	-5%	-3	?	23%	-3%
O=C(O)c1ccc2c(c1)S(=O)(=O)c1ccccc1C2=O	nt	45µM*	22	nt	1%	nt
CCOC(=O)c1c(CS(=O)(=O)c2ccccc2)n(C)c2cc(Br)c(O)c(CN(C)C)c12	7%	-6%	-2	0%	5%	-2%
Cc1[nH]n2c(=O)cc(-c3ccc(Cl)cc3)nc2c1-c1ccccc1	14µM*	4%[59 µM]	nt	-2%	nt	?
Cc1ccc(SCC(CC(C)C)N2CCN(C)CCC2=O)cc1 (centres undefined)	nt	nt	3	nt	9%	nt
Cc1cc(N2CCCCC2)nc2ccc(NC(=O)c3cccc(F)c3)cc12	?	-2%[59 µM]	nt	10%	nt	13µM*[quencher]
Cc1ccc(NC(=S)NCCc2ccccc2)nc1	1%	1.6µM*	-3	3%	-9%	-2%
Cc1cccc(CN2C(=O)/C(=C\c3ccc(C(=O)NCCCN4CCN(C)CC4)cc3)Oc3ccccc32)c1	nt	?	5	nt	50µM*	nt
COC(=O)c1ccccc1NC(=O)CSc1nc(O)c(-c2ccccc2)c(=O)[nH]1	?	-4%[59 µM]	7	-13%	19%	-11%
CC(OC(=O)c1ccc([N+](=O)[O-])o1)C(=O)Nc1nc(-c2ccc(F)c(F)c2)cs1 (centres undefined)	nt	28µM*	nt	nt	nt	nt
CCOC(=O)C1=C(N)N2C(=O)CSC2=C(C(=O)OC)C1	-12%	50µM*	1	-1%	56µM*	2%
N=c1n(CC(=O)c2ccc(Br)s2)c2ccccc2n1Cc1ccccc1	-10%	?	1	?	14µM*	2%
O=C1CCCC2=C1Sc1ccc(Cl)cc1N2	6.3µM*	4%[59 µM]	-8	15%	-10%	-15%
CCCc1ccc(OCc2ccccc2)c2c(=O)cc(C(=O)OCC)oc12	-5%	-5%	1	2%	23%	-1%
SMILES	Tau ThT inhib	G9a inh	Coupling enz	Tau FP inhib	Sfp inh	Tau fluor counter
Cc1cc(C)nc(SCC(=O)NC2=NC(=O)C(C)S2)n1 (centres undefined)	?	18µM*	0	?	22µM*	-8%
Cc1cccc(C(=O)n2nc(C)c(S(=O)(=O)N3CCOCC3)c2C)c1	?	?	nt	9%	nt	1%
O=C1CN(C(=O)c2ccc(F)cc2)c2ccccc2N1	nt	99%	nt	nt	15%	nt
O=C1c2oc3ccccc3c(=O)c2C(c2cccnc2)N1Cc1ccco1 (centres undefined)	-5%	25µM*	0	0%	-20%	0%
Cc1cc(C(=O)Nc2sc3c(c2C#N)CCC3)no1	?	?	-2	7%	6%	-12%
CCn1cc(C(=O)OCC(=O)Nc2cc(Cl)ccc2OC)c(=O)c2ccc(C)nc21	8%	-3%[59 µM]	nt	-4%	nt	6%
Cc1[nH]n(C(N)=S)c(=O)c1N=Nc1ccc(S(=O)(=O)N2CCCCCC2)cc1	25µM*	-21%[59 µM]	1	7%	6%	-26%
COc1ccc(NC2=C3CCCC=C3N(c3ccc(OC)cc3)C2=O)cc1	?	40µM*	-6	-14%	-5%	?
COc1cc(O)cc(/C=C/c2ccccc2)c1	-8%	-27%[2.33 µM]	0	?	-26%	?
Cc1cc(N/N=C/c2ccc(N(C)C)cc2)nc(NCc2ccccc2)n1	4µM*	-4%	2	4%	20µM*	7.9µM*[quencher]
CC(=O)Nc1ccc(S(=O)(=O)N2CCC(C(=O)NCCC(=O)NCc3ccccc3)CC2)cc1	nt	77%	nt	nt	9%	nt
CC1=NN(C(C#N)c2ccccc2C)C(C)(C)C1 (centres undefined)	4%	1%	1	3%	18%	8%
CC(C)CC(CSc1ccc(Br)cc1)N1CCN(CC(C)C)CCC1=O (centres undefined)	nt	nt	0	nt	-9%	nt
COc1ccc(NS(=O)(=O)c2ccc3oc(SCc4ccc(F)cc4)nc3c2)cc1	3%	79µM*	-1	?	10%	?
CC(=C\c1ccccc1)/C=C1/SC(=S)N(C(C(=O)O)C(C)C)C1=O (centres undefined)	25µM*	35µM*	1	-10%	-6%	-13%
CCn1c2ccc(F)cc2c2nnc(NN)nc21	5%	50µM*	4	8%	?	2%
Cc1ccc(S(=O)(=O)N2CCN(C(=S)NCC3CCCO3)CC2)cc1 (centres undefined)	nt	-2%	nt	nt	nt	nt
Cc1cc(C)cc(-n2ncc3c2CCCC3NC(=O)CCN2CCCC2=O)c1 (centres undefined)	nt	nt	nt	nt	8%	nt

From PubChem
